This passage reports outcome and AC50 results from PubChem BioAssay (EPA / NIEHS).

The source made the active and inactive calls. How the source made its calls: active means hit-call score of the fitted dose curve at least 0.9, where 1 is the maximum; inactive means score below 0.9.

Read-out in one assay: Interleukin-8 (IL8), CXCL8 (gene 3576)
Kind of assay: BSK_BF4T_IL8: BioMAP Diversity Plus: BF4T Assay for Interleukin-8 (IL8) Biomarker Activity (AID 2284263). The note with it: primary human bronchial epithelial cells with fibroblasts. The method in brief:
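Human bronchial epithelial cells with dermal fibroblasts co-culture; IL-8 measured by ELISA 24 hours after dosing, fitted vs DMSO. Cytotoxicity tracked in parallel cultures by SRB total-protein staining.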
For the compound `C[Si](Cl)(Cl)CCC(F)(F)C(F)(F)C(F)(F)C(F)(F)C(F)(F)C(F)(F)F`, the outcome was inactive.
On the same count and under the same terms, the result for `NC(O)(C(F)(F)F)C(F)(F)F` reads “inactive”; that for `OCC(F)(F)C(F)(F)C(F)(F)CO`, “inactive”.
Turning to `CCOC(=O)CC(=O)C(F)(F)C(F)(F)F`, the result was inactive.
On to `O=C(Cl)C(F)(F)C(F)(F)C(F)(F)C(F)(F)C(F)(F)C(F)(F)C(F)(F)F`, for which the result was inactive.
For `CN(C(=O)C(F)(F)C(F)(F)C(F)(F)F)[Si](C)(C)C`, the result was inactive.
With `COC(F)(C(F)F)C(F)(F)F` (configuration not stated), the outcome was inactive.
On the same count and under the same terms, the result for `FC(F)(F)C(F)(F)C(F)(F)CC1CO1` (configuration not stated) reads “inactive”; that for `O=C(O)C(F)(F)OC(F)(F)C(F)(F)OC(F)(F)C(F)(F)OC(F)(F)F`, “inactive”; that for `O=C(O)C(F)(F)C(F)(F)C(F)(F)C(F)(F)C(F)(F)C(F)(F)C(F)F`, “inactive”.
As to `NC(=O)C(F)(F)C(F)(F)C(F)(F)C(F)(F)C(N)=O`, the result was inactive.
Take `O=C(O)CCC(F)(F)C(F)(F)C(F)(F)F`: the result was inactive.

Read-out in a further assay: Interleukin-1 alpha (IL1a), IL1A (gene 3552)
Kind of assay: BSK_BF4T_IL1a: BioMAP Diversity Plus: BF4T Assay for Interleukin-1 alpha (IL1a) Biomarker Activity (AID 2284264). The note with it: primary human bronchial epithelial cells with fibroblasts. The method in brief:
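Human bronchial epithelial cells co-cultured with dermal fibroblasts, dosed and read at 24 h. Secreted/surface IL-1α quantified by ELISA; gain-of-signal fitted relative to DMSO baseline. Parallel SRB total-protein staining tracked cytotoxicity.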
`C[Si](Cl)(Cl)CCC(F)(F)C(F)(F)C(F)(F)C(F)(F)C(F)(F)C(F)(F)F`: the outcome was inactive.
The same measure, in the same setting: the result for `NC(O)(C(F)(F)F)C(F)(F)F` reads “inactive”; that for `OCC(F)(F)C(F)(F)C(F)(F)CO`, “inactive”; that for `CCOC(=O)CC(=O)C(F)(F)C(F)(F)F`, “inactive”.
As for `O=C(Cl)C(F)(F)C(F)(F)C(F)(F)C(F)(F)C(F)(F)C(F)(F)C(F)(F)F`, the outcome was inactive.
The same measure, in the same setting: the result for `CN(C(=O)C(F)(F)C(F)(F)C(F)(F)F)[Si](C)(C)C` reads “inactive”.
Still for that read-out and setting: with `COC(F)(C(F)F)C(F)(F)F` (configuration not stated) the entry was “inactive”; with `FC(F)(F)C(F)(F)C(F)(F)CC1CO1` (configuration not stated), “inactive”; with `O=C(O)C(F)(F)OC(F)(F)C(F)(F)OC(F)(F)C(F)(F)OC(F)(F)F`, “inactive”.
For the compound `O=C(O)C(F)(F)C(F)(F)C(F)(F)C(F)(F)C(F)(F)C(F)(F)C(F)F`, the result was inactive.
On to `NC(=O)C(F)(F)C(F)(F)C(F)(F)C(F)(F)C(N)=O`, for which the result was inactive.
Same read-out and setting: with `O=C(O)CCC(F)(F)C(F)(F)C(F)(F)F` the entry was “inactive”.

Read-out in a further assay: Decorin, DCN (gene 1634)
Kind of assay: BSK_MyoF_Decorin: BioMAP Diversity Plus: MyoF Assay for Decorin Biomarker Activity (AID 2284265). The note with it: primary human lung fibroblasts. The essentials:
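Human lung fibroblasts in the MyoF system were exposed to compound for 24 h, after which decorin was quantified by ELISA. Activity was fitted in the positive direction relative to DMSO negative control.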
A word on the AC50: it is the concentration at which the activity in the assay is half-maximal. For the compound `O=C1c2c(O)ccc(Nc3ccc(CCO)cc3)c2C(=O)c2c([N+](=O)[O-])ccc(O)c21`, the half-maximal activity concentration (AC50) is 9.73 µM (active).
With `C[Si](Cl)(Cl)CCC(F)(F)C(F)(F)C(F)(F)C(F)(F)C(F)(F)C(F)(F)F`, the result was inactive.
Regarding `Brc1nc2ccccc2s1`, the result was inactive.
Regarding `NC(O)(C(F)(F)F)C(F)(F)F`, the outcome was inactive.
Still for that read-out and setting: with `CC(C)CCCC(C)CCO` (configuration not stated) the entry was “inactive”; with `CC1=CC2C3C=CC(C3)C2C1C` (configuration not stated), “inactive”; with `OCC(F)(F)C(F)(F)C(F)(F)CO`, “inactive”.
Turning to `Cc1ccc(O)c(-n2nc3ccccc3n2)c1`, the outcome was inactive.
With `CCOC(=O)CC(=O)C(F)(F)C(F)(F)F`, the outcome was inactive.
As for `CCN(CC)c1ccc(C=O)cc1`, the outcome was inactive.
On the same count and under the same terms, with `O=C1C=CC(=O)N1c1ccc(Cc2ccc(N3C(=O)C=CC3=O)cc2)cc1` the entry was “inactive”; with `C[C@]12CC[C@H]3C(=CCc4cc(O)ccc43)[C@@H]1CCC2=O`, “inactive”.
For the compound `CC(C)(C)c1cc(CCC(=O)NCCCCCCNC(=O)CCc2cc(C(C)(C)C)c(O)c(C(C)(C)C)c2)cc(C(C)(C)C)c1O`, the result was inactive.
For `O=C(Cl)C(F)(F)C(F)(F)C(F)(F)C(F)(F)C(F)(F)C(F)(F)C(F)(F)F`, the result was inactive.
As to `CN(C(=O)C(F)(F)C(F)(F)C(F)(F)F)[Si](C)(C)C`, the outcome was inactive.
Take `Nc1cc([N+](=O)[O-])cc(Cl)c1O`: the result was inactive.
With `CCN(CC)c1ccc(C=O)c(O)c1`, the result was inactive.
As to `Cc1ccc(S(=O)(=O)C(I)I)cc1`, the half-maximal activity concentration (AC50) is 5.2 µM (active).
On to `Cc1cc(C)c(O)c(C(C)(C)C)c1`, for which the AC50 was 35.4 µM (active).
As for `COC(F)(C(F)F)C(F)(F)F` (configuration not stated), the outcome was inactive.
Take `FC(F)(F)C(F)(F)C(F)(F)CC1CO1` (configuration not stated): the outcome was inactive.
As for `Cc1cc(O)c(C(C)(C)C)cc1C(C)(C)C`, the half-maximal activity concentration (AC50) was 5.16 µM (active).
Regarding `O=C(c1ccccc1)c1ccc(O)cc1O`, the outcome was inactive.
With `Cc1cnccn1`, the outcome was inactive.
On the same count and under the same terms, with `CCN(CC)c1ccc2c(c1)Oc1cc(N(CC)CC)ccc1C21OC(=O)c2ccccc21` the entry was “inactive”.
Turning to `O=C(O)C(F)(F)OC(F)(F)C(F)(F)OC(F)(F)C(F)(F)OC(F)(F)F`, the result was inactive.
Still for that read-out and setting: the result for `CCN(CC)c1ccc(N=Nc2ccccc2)cc1` reads “inactive”.
Consider `O=C(O)C(F)(F)C(F)(F)C(F)(F)C(F)(F)C(F)(F)C(F)(F)C(F)F`, for which the outcome was inactive.
On to `CCOC(C=C(C)CCC=C(C)C)OCC`, for which the AC50 is 0.016 µM (active).
Turning to `NC(=O)C(F)(F)C(F)(F)C(F)(F)C(F)(F)C(N)=O`, the outcome was inactive.
Take `O=C=Nc1cccc2c(N=C=O)cccc12`: the result was inactive.
On to `O=C(O)CCC(F)(F)C(F)(F)C(F)(F)F`, for which the result was inactive.
`O=C=NCc1cccc(CN=C=O)c1`: the result was inactive.
